In PubChem BioAssay AID504400 (The Scripps Research Institute Molecular Screening Center, 2011):
Values without a mark were called inactive. How the calls were made is not given here.

System: Imidazoline I2
Assay: CYP450 and receptor off-target profile – biochemical, Ricerca HitProfilingScreen, selectivity assay for S1P4 agonist project, late-stage follow-up (AID 504400)
Settings: Ricerca radioligand binding/enzyme panel plus CYP450, Central, at 10 µM, active compounds read high

Clc1ccc(OCCOc2ccc(Br)nc2Br)c(Cl)c1
inhibition: 9%
